Test results published in PubChem BioAssay.
Measured potencies and affinities stand elsewhere. Records with an inconclusive call do not appear. Calls of active or inactive are those of the source. Unless noted, the rule behind the calls is not given here.

What was measured:
[1] = RMG-1 ovarian cancer cell viability loss – cherry-pick, dose response (AID 687029;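 active = signal drop whose fitted half-maximal concentration is at most twice the top valid dose, in every test run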;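 note: cells exposed to compound for 96 hours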)
[2] = IOSE-T80 viability loss, PAX8-independent line – cell-based, cherry-pick, selectivity assay for PAX8 inhibitor project, dose response (AID 687032;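 active = fitted half-maximal concentration for viability loss no higher than twice the top valid dose, in every repeat run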;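 note: cells exposed to compound for 96 h before reading; 0% = neutral control wells and -100% = 2 µM mitoxantrone kill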)
[3] = CMV-driven luciferase expression suppression in HEK293 – cell-based, luminescence, dry powder, counter-screen for Pax8 inhibitor project, dose response (AID 743020;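 active = signal-lowering compounds whose fitted half-maximal concentration is at or below twice the top tested dose in every run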;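 note: HEK293 cells stably expressing the CMV luciferase reporter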)
[4] = general cell-killing toxicity readout – plate reader, dry powder samples, cytotoxicity control for PAX8 inhibitor project, dose response (AID 743021)
[5] = toxicity toward immortalized ovarian surface epithelium – cell-based, plate reader, dry powder samples, cytotoxicity control for PAX8 inhibitor project, dose response (AID 743045);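 note: 0% = neutral control median and -100% = positive control median; more negative values mean more cell killing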
[6] = A2780 cell killing – plate reader, dry powder samples, cytotoxicity control, dose response (AID 743046);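 note: 0% = neutral control wells and -100% = cytotoxic reference compound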
[7] = viability loss in HeLa cells – cell-based, ATP luminescence, cherry-pick samples, cytotoxicity control, dose response (AID 687004;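 active = a fitted half-maximal concentration no higher than twice the top valid tested dose, with signal falling as cells die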;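 note: 0% = neutral control median and -100% = staurosporine 10 µM control median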)
[8] = IGROV1 cell killing – plate reader, dry powder samples, PAX8 inhibitor project, dose response (AID 743043);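 note: more negative means fewer viable cells or more cytotoxicity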
[9] = OVCAR8 cell viability loss – plate reader, dry powder samples, PAX8 project, dose response (AID 743197)
[10] = OVCAR-3 cell viability loss – plate reader, dry powder samples, PAX8 inhibitor project, dose response (AID 743044); conditions: NIH:OVCAR-3 ovarian cancer cell viability, stronger effect = lower value; at 4.2 µM unless noted
[11] = PAX8 transcriptional activity inhibition in RMG-I – RMG-I cells, luciferase, cherry-pick, dose response (AID 687027;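 active = every replicate test run called active, with the signal dropping as expected and potency within twice the top valid dose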)

CC1=CC(C)CC(C)OC(=O)CC(c2ccc(O)cc2)NC(=O)C(Cc2c(Br)[nH]c3ccccc23)N(C)C(=O)C(C)NC(=O)C(C)C1 (stereo unspecified)
inactive: outcome [1] | outcome [2] | outcome [3] | outcome [4]

CC1=C(N2CC2)C(=O)C(CO)=C(N2CC2)C1=O
inactive: outcome [1] | outcome [2] | outcome [3]

N#CC1c2ccccc2-n2nncc2CN1Cc1cc(Cl)cc(Cl)c1 (stereo unspecified)
inactive: outcome [1] | outcome [2] | outcome [3] | outcome [4]

O=c1[nH]c2ccccc2n1C1CCN(C(c2cccc3ccccc23)c2nnnn2-c2ccc3c(c2)OCCO3)CC1 (stereo unspecified)
inactive: outcome [1] | outcome [2] | outcome [3] | outcome [4]

C[C@H]1CCC/C=C/[C@@H]2C[C@H](O)C[C@H]2[C@H](O)/C=C/C(=O)O1
inactive: outcome [1] | outcome [2] | outcome [3] | outcome [4]

O=C(Cc1ccncc1)N1CCCCN2[C@H](C1)[C@H](c1ccc(C#Cc3ccccc3F)cc1)[C@@H]2CO
inactive: outcome [1] | outcome [2] | outcome [3] | outcome [4] | outcome [5] | outcome [6]

O=c1[nH]c(CN2CC=C(c3ccccc3)CC2)nc2cc(C(F)(F)F)ccc12
inactive: outcome [7]

CSCCC(c1nnnn1-c1ccc2c(c1)OCCO2)N1CCC(n2c(=O)[nH]c3ccccc32)CC1 (stereo unspecified)
inactive: outcome [1] | outcome [2] | outcome [3] | outcome [4]

O=C(Cc1cccnc1)N1CCCCN2[C@H](C1)[C@H](c1ccc(C#CC3CCCC3)cc1)[C@@H]2CO
inactive: outcome [1] | outcome [2] | outcome [3] | outcome [4] | outcome [8] | outcome [5] | outcome [9]

CC12CCC3C(CCC4(O)CC(O)CCC34C=NO)C1(O)CCC2C1=COC(=O)C1 (stereo unspecified)
inactive: outcome [1] | outcome [2] | outcome [3] | outcome [4]

O=C(Cc1ccccn1)N1CCCCN2[C@@H](CO)[C@@H](c3ccc(-c4ccccc4F)cc3)[C@@H]2C1
inactive: outcome [1] | outcome [2] | outcome [3] | outcome [8] | max activity [10] 31.6% [at 0.5 µM] | outcome [5] | outcome [6] | outcome [9]

CC(=O)OC(C)(C)/C=C/C(=O)C(C)(O)C1C(O)CC2(C)C3CC=C4C(CC(O)C(=O)C4(C)C)C3(C)C(=O)CC12C (stereo unspecified)
inactive: outcome [1] | outcome [2] | outcome [3] | outcome [4]

O=C(Cc1cccnc1)N1CCCCN2[C@H](C1)[C@H](c1ccc(/C=C/c3ccccc3)cc1)[C@@H]2CO
inactive: outcome [1] | outcome [2] | outcome [3] | outcome [8] | outcome [5]

COC(=O)C1=C(c2ccc(F)cc2OCc2ccccc2)C[C@@H]2CC[C@H]1N2C(=O)NCc1ccc2[nH]ccc2c1
inactive: outcome [1] | outcome [2] | outcome [3] | outcome [4]

O=c1[nH]c2ccccc2n1C1CCN(C(c2cc3ccccc3o2)c2nnnn2-c2ccc3c(c2)OCCO3)CC1 (stereo unspecified)
inactive: outcome [1]

C[C@@H]1O[C@@H](O[C@@H]2C=C3CCC4C(CC[C@]5(C)[C@@H](c6ccc(=O)oc6)CC[C@]45O)[C@@]3(C)CC2)[C@H](O)[C@H](O)[C@H]1O (stereo partly specified)
inactive: outcome [1] | outcome [2] | outcome [3] | outcome [4]

C[C@H]1CN([C@@H](C)CO)C(=O)CCCn2nncc2CO[C@H]1CN(C)C(=O)Oc1cccc2ccccc12
inactive: outcome [7]

COc1cc2c(c(OC)c1OC)-c1ccc(O)cc1[C@@H](NC(C)=O)CC2
inactive: outcome [1] | outcome [2] | outcome [3] | outcome [4]

COc1ccc(-n2nnnc2C(CCc2ccccc2)N2CCC(n3c(=O)[nH]c4ccccc43)CC2)cc1 (stereo unspecified)
inactive: outcome [1]

COC(=O)C1=C(C(=O)OC)C2OC1c1cc3ccccc3cc12
inactive: outcome [1] | outcome [2]

CCCc1nc2ccc(Br)cc2c(=O)n1-c1ccc([N+](=O)[O-])c(C(F)(F)F)c1
inactive: outcome [11] | outcome [1] | outcome [2] | outcome [3] | outcome [4]

COC(=O)C1=C(c2ccc(F)cc2OCc2ccccc2)C[C@@H]2CC[C@H]1N2C(=O)NC1Cc2ccccc2C1
inactive: outcome [1] | outcome [2] | outcome [3] | outcome [4]

C=C1C(C)C2C(Cc3ccccc3)NC(=O)C23OC(=O)/C=C/C(O)CCCC(C)C/C=C/C3C1O (stereo unspecified)
inactive: outcome [1] | outcome [2]

CC[C@H](C)[C@@H]1NC(=O)CNC(=O)c2csc(n2)[C@H](C(C)(C)O)OC(=O)C(C)(C)[C@H](CCCC(C)(Cl)Cl)OC(=O)c2csc1n2
inactive: outcome [1] | outcome [2] | outcome [3] | outcome [4]

O=c1[nH]c2ccccc2n1C1CCN(C(CCc2ccccc2)c2nnnn2Cc2ccccc2)CC1 (stereo unspecified)
inactive: outcome [1] | outcome [2] | outcome [3]

CC1=C(O)C(=O)C=C2C1=CC=C1C2(C)CCC2(C)C3CC(C)(C(=O)O)CCC3(C)CCC12C (stereo unspecified)
inactive: outcome [1] | outcome [2] | outcome [3]

CCn1nc(/C=C/c2ccccc2)nc2c(=O)n(C)c(=O)nc1-2
inactive: outcome [1]

CC[C@@]1(O)C(=O)OCc2c1cc1n(c2=O)Cc2cc3c(NC(=O)CN)cccc3nc2-1
inactive: outcome [1] | outcome [2] | outcome [3] | outcome [4]

O=c1[nH]c2ccccc2n1C1CCN(C(c2cc3ccccc3o2)c2nnnn2Cc2ccccc2)CC1 (stereo unspecified)
inactive: outcome [1] | outcome [2] | outcome [3]

O=c1[nH]c2ccccc2n1C1CCN(C(c2ccccc2OC(F)(F)F)c2nnnn2-c2ccc3c(c2)OCCO3)CC1 (stereo unspecified)
inactive: outcome [1]

O=c1[nH]c2ccccc2n1C1CCN(C(CCc2ccccc2)c2nnnn2-c2ccc3c(c2)OCCO3)CC1 (stereo unspecified)
inactive: outcome [1]

C[C@@H]1CN([C@@H](C)CO)C(=O)CCCn2nncc2CO[C@H]1CN(C)C(=O)Oc1cccc2ccccc12
inactive: outcome [7]

NC(=O)c1cn(C2OC(CO)C(O)C2O)c2ncnc(N)c12 (stereo unspecified)
inactive: outcome [1] | outcome [2]

CC(=O)OC(C)(C)/C=C/C(=O)C(C)(O)C1[C@H](O)C[C@@]2(C)C3CC=C4C(CC[C@@H](O)C4(C)C)[C@]3(CO)C(=O)C[C@]12C (stereo partly specified)
inactive: outcome [1] | outcome [3] | outcome [4]

CC1CC(C)CC(C)C(O)C(C#N)=CC=CCC(C2CCCC2C(=O)O)OC(=O)CC(O)C(C)C1 (stereo unspecified)
inactive: outcome [1] | outcome [3] | outcome [4]

Cc1ccc(OC(=O)N(C)C[C@@H]2OCc3ccccc3-c3c(n(C)c4ccccc34)C(=O)N([C@@H](C)CO)C[C@H]2C)cc1
inactive: outcome [1] | outcome [2] | outcome [4] | outcome [8] | outcome [5] | activity change, negative = cytotoxicity [6] -16.8% [at 8 µM]

O=C1NC2C(=CC(O)C(O)C2O)c2cc3c(cc21)OCO3 (stereo unspecified)
inactive: outcome [1] | outcome [3] | outcome [4]

COc1cccc(C(c2nnnn2-c2ccc3c(c2)OCCO3)N2CCC(n3c(=O)[nH]c4ccccc43)CC2)c1OC (stereo unspecified)
inactive: outcome [1] | outcome [2] | outcome [4]

Cc1c(C(=O)c2cccc3ccccc23)c2cccc3c2n1[C@H](CN1CCOCC1)CO3
inactive: outcome [1] | outcome [3] | outcome [4]

CC(=O)OC1CC(OC2C(O)CC(OC3C(O)CC(OC4CCC5(C)C(CCC6C5CCC5(C)C(C7=CC(=O)OC7)C(O)CC65O)C4)OC3C)OC2C)OC(C)C1OC1OC(CO)C(O)C(O)C1O (stereo unspecified)
inactive: outcome [1] | outcome [4]

CCC1CN2CCc3cc(OC)c(OC)cc3C2CC1CC1NCCc2c1[nH]c1ccc(O)cc21 (stereo unspecified)
inactive: outcome [1] | outcome [2] | outcome [4]

O=C1NC2C(O)C(O)C(O)C(O)C2c2cc3c(c(O)c21)OCO3 (stereo unspecified)
inactive: outcome [1] | outcome [2] | outcome [4]

C[C@]12CC[C@H](O)C[C@H]1CC[C@@H]1[C@@H]2CC[C@]2(C)[C@@H](C3=CC(=O)OC3)CC[C@]12O
inactive: outcome [1] | outcome [3] | outcome [4]

COc1cccc(C(c2nnnn2Cc2ccccc2)N2CCC(n3c(=O)[nH]c4ccccc43)CC2)c1OC (stereo unspecified)
inactive: outcome [1] | outcome [2] | outcome [4]

CCC(C)C1NC(=O)C(NC(=O)C(CC(C)C)N(C)C(=O)C2CCCN2C(=O)C(C)O)C(C)OC(=O)C(Cc2ccc(OC)cc2)N(C)C(=O)C2CCCN2C(=O)C(CC(C)C)NC(=O)[C@H](C)C(=O)[C@H](C(C)C)OC(=O)CC1O (stereo partly specified)
inactive: outcome [1] | outcome [3] | outcome [4]

CC1CCC/C=C/C2CC(O)CC2C(O)/C=C/C(=O)O1 (stereo unspecified)
inactive: outcome [1] | outcome [2] | outcome [4]

CN(C)CC(C(=O)Cc1ccccc1)c1ccccc1 (stereo unspecified)
inactive: outcome [1] | outcome [3] | outcome [4]

COc1cc(C2c3cc4c(c(O)c3CC3COC(=O)C32)OCO4)cc(OC)c1OC (stereo unspecified)
inactive: outcome [1] | outcome [2] | outcome [4]

Cc1ccc(C(=O)N[C@@H](C)CN2C3=NC[C@@H](Cc4ccccc4)N3C[C@H]2Cc2ccc(O)cc2)cc1Br
inactive: outcome [1] | outcome [3] | outcome [4]

O=C(c1ccccc1)C(CN1CCCC1)c1ccccc1 (stereo unspecified)
inactive: outcome [1] | outcome [2] | outcome [4]

COc1ccc(CC2C(=O)NC(C)C(=O)N(C)C3C(=O)N(C)C(Cc4ccc(O)c(c4)Oc4ccc(cc4)C3O)C(=O)NC(C)C(=O)NC(C)C(=O)N2C)cc1 (stereo unspecified)
inactive: outcome [1] | outcome [2] | outcome [4]

NC(=S)c1cn(C2OC(CO)C(O)C2O)c2ncnc(N)c12 (stereo unspecified)
inactive: outcome [1] | outcome [3] | outcome [4]

C[C@@H]1O[C@@H](O[C@H]2C[C@@H](O)[C@]3(CO)[C@H]4[C@H](O)C[C@]5(C)[C@@H](C6COC(=O)C6)CC[C@]5(O)[C@@H]4CC[C@]3(O)C2)[C@H](O)[C@H](O)[C@H]1O (stereo partly specified)
inactive: outcome [1] | outcome [2] | outcome [4]

CSCCC(c1nnnn1Cc1ccccc1)N1CCC(n2c(=O)[nH]c3ccccc32)CC1 (stereo unspecified)
inactive: outcome [1] | outcome [3] | outcome [4]

COC1C(O)C(C)OC(OC2CCC3(C)C(CCC4C3C(O)CC3(C)C(C5=CC(=O)OC5)CCC43O)C2)C1O (stereo unspecified)
inactive: outcome [1] | outcome [2] | outcome [4]

CC12CCC3C(CCC4(O)CC(O)CCC34C=O)C1(O)CCC2C1=CC(=O)OC1 (stereo unspecified)
inactive: outcome [1] | outcome [2] | outcome [4]

COC(=O)C12OCC34C(CC5C(C)=C(O)C(=O)CC5(C)C3C(O)C1O)OC(=O)C(OC(=O)/C=C(\C)C(C)C)C24 (stereo unspecified)
inactive: outcome [1] | outcome [2] | outcome [4]

COC1CC2C=C(C)C=CC=CC(=O)NC(c3ccccc3)CC=CCCC(O)CC(=O)C2=C1O (stereo unspecified)
inactive: outcome [1] | outcome [3]

CN1C2CCC1/C(=C/c1ccccn1)C(=O)/C2=C\c1ccccn1
inactive: outcome [1] | outcome [2] | outcome [4]

COC(=O)C1=C(c2ccc(F)cc2OCc2ccccc2)C[C@@H]2CC[C@H]1N2C(=O)NCc1ccc(C)cc1
inactive: outcome [1] | outcome [3] | outcome [4]
